tim10-1 inh – growth inhibitors of tim10-1 mutant yeast; S. cerevisiae tim10-1 ts strain growth, BacTiter-Glo, 24 h; inhibition, % at 20 µM; 330,000 compounds, 2.2% hits;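 active = inhibition of at least 40%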;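 note: mutant grown at 25 °C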
tim23-1 inh – growth inhibitors of tim23-1 mutant yeast | S. cerevisiae tim23-1 growth, BacTiter-Glo luminescence, 24 h | inhibition, % at 20 µM | 330,000 compounds, 1.3% hits | AID 463212;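 active = growth inhibition of the mutant yeast at or above 50%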;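 note: temperature-sensitive mutant grown at 25 °C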
NALP3 yeast inh – blocks the NALP3 inflammasome reconstituted in yeast | Yeast reconstituted NLRP3/ASC/caspase-1, beta-gal luminescence, 24 h | inhibition, % at 10 µM | 330,000 compounds, 0.39% hits | AID 2825;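 active = inhibition of 50% or more; inactive = inhibition below 50%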
V-ATPase pH – alters yeast V-ATPase proton transport. S. cerevisiae, pHLuorin cytosolic pH fluorescence. response, % at 10 µM. 350,000 compounds, 0.37% hits. AID 504577; in the data active = response mostly above about 7.3%, no sharp cut-off; inactive = mostly below about 5.4%; note: actives read high
TIM10 inh – inhibits growth of TIM10 yeast strain; S. cerevisiae TIM10 strain growth, BacTiter-Glo luminescence, 24 h; inhibition, % at 10 µM; 330,000 compounds, 1.4% hits;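 active = inhibition of 40% or more at the single tested concentration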;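 note: wild-type TIM10 isogenic control strain grown at permissive 25 °C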
NALP1 inh – NALP1 inhibition. S. cerevisiae NALP1/ASC/caspase-1 growth, X-gal OD620, 72 h. inhibition, % at 10 µM. 280,000 compounds, 0.61% hits. AID 2071; in the data active = inhibition mostly above about 24%, no sharp cut-off; inactive = mostly below about 32%
tim10-1 confirm – tim10-1 yeast growth inhibition, confirmed | shares compounds with tim10-1 inh | S. cerevisiae tim10-1 ts strain growth, BacTiter-Glo, 24 h | inhibition, % at 20 µM | 7,400 compounds, 56% hits;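 active = inhibition of yeast growth at or above a set limit in either of two repeat tests at 20 µM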;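 note: tim10-1 mutant grown at permissive 25 °C to find synthetic lethal compounds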
A number is an active result; - = inactive; . = not tested or not shown. The list is not random: actives were taken first. Their share in the collection is about 4.2%.

SMILES	tim10-1 inh	tim23-1 inh	NALP3 yeast inh	V-ATPase pH	TIM10 inh	NALP1 inh	tim10-1 confirm
Cc1ccc(CSc2nnc(-c3cccs3)n2C)cc1	-	-	-	-	-	-	.
CC(C)(C)c1ccc(/C=C/C(=O)N2CCN(c3ncccn3)CC2)cc1	43	-	-	-	-	-	35
Cc1ccc(-c2cc(C(=O)NN=C3CCCC3)c3ccccc3n2)cc1	44.3	-	-	-	-	-	-
Cc1ccc2cc(C#N)c(N3CCCN(C(=S)NCCCN(C)C)CC3)nc2c1	-	-	-	-	-	-	.
CCC1=C/C(=C/c2sc3ccccc3[n+]2CC)CC(C)(C)C1	42	-	-	-	-	-	35
Cc1cc(C)cc(OCCCOc2cccc3cccnc23)c1	42	-	-	-	-	-	33
O=C1/C(=C\c2ccc(-c3ccccc3[N+](=O)[O-])o2)C(c2ccccc2)=NN1c1ccccc1	-	-	-	-	-	-	.
COc1ccc(Nc2nc(Nc3ccc(OC)cc3)nc(SC3=NCCS3)n2)cc1	-	-	-	-	-	-	-
C=CCn1c(-c2cc3cccc(OC)c3o2)n[nH]c1=S	44.3	-	-	-	-	-	-
Cc1csc(NC(=O)c2nc(-c3ccccc3)n(-c3ccccc3)n2)n1	51.0	-	-	-	-	-	41.4
CC(=NC1CCCCC1)C1=C(O)c2ccccc2C1=O	41.4	-	-	-	-	-	-
CC(CN1CCOCC1)C(=O)O (centres undefined)	-	-	-	-	-	-	.
CCCc1cc(C(=O)Cc2ccc(C(=O)OCC)o2)c(O)cc1O	45	-	-	-	-	-	-
CCOC(=O)C1CCN(C(=O)CCc2ccc(S(=O)(=O)NCC(C)C)cc2)CC1	-	-	-	-	-	-	.
Nc1ccc(-c2cc3ccccc3oc2=O)cc1	-	-	-	-	-	-	.
CCOC(=O)c1ccc(NC(=O)CCc2nc(-c3ccccc3Cl)no2)cc1	40.7	-	-	-	-	.	29.3
CC(C)(O)C#Cc1ccc(C(=O)N2CCN(c3ccc(Cl)cc3)CC2)cc1	49.3	-	-	-	-	-	40.2
CCOC(=O)c1c(-c2ccc(C)o2)csc1NC(=O)COC(=O)c1cccs1	41.8	-	-	-	-	-	-
CCc1nc(N2CCCCC2C(=O)O)c2oc3ccccc3c2n1 (centres undefined)	-	-	-	-	-	-	.
Cc1ccc(C(=O)NN2CCOCC2)cc1	-	-	-	-	-	-	.
CC(=O)[C@H]1[C@H](c2cccc(Cl)c2)C(C#N)(C#N)[C@@H]2c3ccccc3C=CN21	48	-	-	.	-	.	-
Cc1ccc(O)c(CO)n1	-	-	-	-	-	-	.
Cc1ccc(C(=O)O/N=C(/c2nonc2N)N(C)C)cc1	67.3	-	-	-	-	-	62.0
C=CCc1ccc(OCc2ccc(C(=O)O)o2)c(OC)c1	-	-	-	-	-	-	.
Cc1ccc(C(=O)Nc2nc(-c3ccccc3)c(-c3ccccc3)o2)cc1	40	-	-	-	-	-	-
SMILES	tim10-1 inh	tim23-1 inh	NALP3 yeast inh	V-ATPase pH	TIM10 inh	NALP1 inh	tim10-1 confirm
C[C@H]1C=CC(=O)O[C@H]1c1ccccc1	48.1	-	-	-	-	.	52.2
CCC(C)N1CC(C(=O)NC2CCCCC2)CC1=O (centres undefined)	-	-	-	-	-	-	.
CC1=CC(=O)C=C(C)C1=NOC(=O)/C=C\c1ccccc1	46	-	-	-	-	-	32
Nc1nc(SCC(=O)NC2CCCC2)[nH]c(=O)c1NC(=O)c1cccs1	-	-	-	-	-	.	.
COc1ccc(-c2nc(N)nc(C(F)(F)F)c2-c2cscn2)c(O)c1	-	-	-	-	-	.	.
CC(C)(C)NC(=S)N/N=C\c1ccc(-c2ccc([N+](=O)[O-])cc2)o1	40	-	-	-	-	.	33
O=S(=O)(Nc1nc2ccccc2s1)c1ccc(Cl)s1	-	-	-	-	-	-	.
CC(C)c1ccc(NC(=S)Nc2ccc3cn[nH]c3c2)cc1	43	-	-	-	-	-	-
O=C(c1cccnc1)N1CCc2ccccc2C1	-	-	-	-	-	-	.
CSc1nc2c(c(-c3ccccc3)c1C#N)CCC2	48	-	-	-	-	.	32
N#CCc1nn(-c2ccc(Cl)cc2)c(N)c1C#N	-	-	-	-	-	-	.
Fc1c(F)c(C(F)(F)F)c(F)c(F)c1N/N=C\c1cccs1	47.2	-	-	-	-	-	68.7
CCC(=O)N1CCN(c2ccc(Cl)cc2NC(=O)c2ccc([N+](=O)[O-])o2)CC1	40.4	-	-	-	-	-	-
CCCCn1c(SCC(=O)Nc2cc(C)on2)nnc1-c1ccco1	-	-	-	-	-	-	.
COc1ccc(NC(=O)CSc2nncc3ccccc23)cc1	-	-	-	-	-	-	.
Cc1ccc(C)c(NC2CCCCC2NS(=O)(=O)c2ccccc2)c1 (centres undefined)	46	-	-	-	-	-	-
CCCN1CCOC(CC(=O)Nc2ccc([N+](=O)[O-])cc2)C1=O (centres undefined)	-	-	-	-	-	-	.
S=C(Nc1cccnc1)NC1CCCCCCC1	50	-	-	-	-	-	45
Cc1nn(-c2ccccc2)c(N2CCCC2)c1/C=N/NC(=S)Nc1cc(C(F)(F)F)ccc1Cl	-	-	-	-	-	-	.
CCOc1cc(C2C(C#N)=C(N)OC(C)=C2C(C)=O)c(Br)c(Br)c1OC(C)C (centres undefined)	46	-	-	-	-	-	-
CC(C)(C)NC(=O)COC(=O)CCC(=O)c1ccc(F)cc1	-	-	-	-	-	-	.
O=C(COC(=O)c1ccco1)Nc1ccc2c(c1)OCCO2	-	-	-	-	-	-	.
Cc1cc(O)c(C(=O)/C=C/c2ccccc2Br)c(=O)o1	45.6	-	-	-	-	-	-
S=C(Nc1ccccc1)N1N=CCC1c1ccccc1 (centres undefined)	46.1	-	-	-	-	-	-
COc1cc(/C=N/N2C(=O)c3ccccc3NC2(C)c2cccc([N+](=O)[O-])c2)cc(Br)c1O (centres undefined)	44	-	-	-	-	-	-
COc1ccc(S(=O)(=O)n2nc(OC(=O)c3cccs3)cc2NC(=O)c2cccs2)cc1	44.9	-	-	-	-	-	29.5
CC1(C)CCC(=NNC(N)=S)CC1	.	.	.	-	.	.	.

Screening results as filed in PubChem.
